This is a sample that favours compounds with a hit; in the whole collection about 0.9% have one here.
Resorufin fluor: resorufin region autofluorescence. Compound fluorescence, resorufin region 547/598 nm, buffer; hits give high values. max dye-equivalent concentration, M. hit rate 0.04% among 59,000
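Compounds in 100 mM Tris, pH 8.0, incubated 15 min at room temperature, then fluorescence read at 547 nm excitation/598 nm emission. Signal converted to dye-equivalent concentration via an on-plate six-point resorufin standard curve, per compound concentration.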
Rhodamine autofl: compound fluoresces in the rhodamine spectral region. hit rate 0.05% among 59,000. Rhodamine-region fluorescence, 547/598 nm, Tris buffer; hits give high values. max dye-equivalent concentration, M; in the data active means max dye-equivalent concentration above about 11 nM; inconclusive means between about 1.1 nM and that limit
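A six-point rhodamine series on each plate calibrates the signal. Compounds sit in 100 mM Tris (pH 8.0) for 15 min at ambient temperature before imaging through 547 nm/598 nm filters.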
A647 autofl: compound fluoresces in the A647 spectral region. Compound fluorescence, A647 channel (570/671 nm), Tris buffer. max dye-equivalent concentration, M. 59,000 tested, under 10 active. AID 592;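 further: values scaled relative to a standard on each plate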
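Spectral profiling of library compounds in pH 8.0 Tris: 15 min room-temperature incubation, single ex/em pair (570/671 nm), response normalized to Alexa 647 equivalents.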
TexasRed autofl: Texas Red region autofluorescence. Compound fluorescence, Texas Red channel, 547/618 nm; hits give high values. max dye-equivalent concentration, M. hit rate 0.06% among 59,000; in the data active means max dye-equivalent concentration above about 10 nM; inconclusive means between about 1.1 nM and that limit
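Compound fluorescence was read after 15 min at room temperature in 100 mM Tris, pH 8.0, using 547 nm excitation and 618 nm emission across a concentration series. It was expressed as Texas Red dye-equivalent concentration from an on-plate standard curve.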
Fluorescein fluor: compound autofluorescence in fluorescein spectral region | Compound autofluorescence, 480/540 nm, fluorescein-equivalent; hits give high values | max fluorescein-equivalent concentration, M | hit rate 0.91% among 59,000 | AID 593; in the data active means max fluorescein-equivalent concentration above about 10 nM; inconclusive means between about 1.1 nM and that limit
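Tris 100 mM pH 8.0; 15 min RT; CCD read, ex 480/em 540 nm. Output: fluorescein-equivalent concentration per compound concentration, from six-point dye series on each plate.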
A488 autofl: compound autofluorescence in A488 spectral region. compound autofluorescence, A488 spectral region, dye equivalency; Compound Type: qHTS ECL - MLSMR. max dye equivalency, M. hit rate 0.1% among 59,000
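Compound autofluorescence was read in 100 mM Tris pH 8.0 after 15 min at room temperature, ex 480 nm/em 540 nm. Intensities were converted to A488 dye-equivalent concentration using an on-plate six-point A488 standard curve.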
* = called active by the depositor; i = inactive; ? = inconclusive; ! = a repeat was not active. Unless noted, how the calls were made is not given here.

SMILES	Resorufin fluor	Rhodamine autofl	A647 autofl	TexasRed autofl	Fluorescein fluor	A488 autofl
CCOc1cccc(C2C(C(=O)c3ccc(C)o3)=C(O)C(=O)N2c2nccs2)c1 (stereo unspecified)	i	i	1e-09	i	4.33e-08M*	?
COCCn1c(=O)c(-c2cccs2)nc2cnc(Nc3ccccc3)nc21	i	i	2.57e-08	i	2.69e-08M*	i
O=C1CN(/N=C\c2ccc([N+](=O)[O-])o2)C(=O)N1	i	i	2.4e-08	?	1.61e-07M*	?
N[C@H](Cc1ccc(F)cc1)C(=O)O	i	i	9.6e-09	i	?	i
CCCCCCc1cc2cc(-c3nnc(-c4ccccc4O)o3)c(=O)oc2cc1O	i	i	4.3e-08	i	2.6e-08M*	i
CC(=O)N1CC=C2C(C#N)=C(N)C(C#N)(C#N)[C@H](c3ccoc3)[C@H]2C1	i	i	6.05e-08	i	3.07e-08M*	i
CC(=O)c1c(C)nc2cc(Cl)ccc2c1N	i	i	1e-09	i	i	i
Cn1c(=O)[nH]c2cc(Cl)cnc21	i	i	9.03e-08	i	1.79e-08M*	i
CN1[C@@H]2CC[C@H]1CC(OC(=O)[C@@H](CO)c1ccccc1)C2 (stereo partly specified)	i	i	3.9e-09	?	3.01e-08M*!	i
O=C1NC(c2ccccn2)Nc2sc3c(c21)CCC3 (stereo unspecified)	i	i	9.1e-09	?	i	i
O=C(/C=C\c1ccc(O)c(O)c1)O[C@H]1C[C@@](O)(C(=O)O)C[C@H](O)[C@@H]1O	i	i	2.43e-08	i	i	i
Cc1ccc(Cn2c(=N)c(C(=O)NCc3ccco3)cc3c(=O)n4ccccc4nc32)cc1	i	i	1.7e-08	i	?	i
N#Cc1ccc(NC(=O)c2cc3cc4c5c(c3oc2=N)CCCN5CCC4)cc1	i	i	3.87e-08	i	2.28e-07M*	1.2e-08M*
CN(C)c1ccc(/C=C/c2ccncc2)cc1	i	i	2.56e-08	i	1.15e-08M*	i
CCC[C@@H]1O[C@@H]2C[C@@H]3[C@@H]4CCC5=CC(=O)C=C[C@@]5(C)[C@H]4[C@H](O)C[C@@]3(C)[C@@]2(C(=O)CO)O1	i	i	1.4e-09	?	i	i
CCn1c(CSc2nnc(-c3cccnc3)n2-c2ccccc2C)nc2cc(C(=O)O)ccc21	2.22e-07M*	2.6e-07M*	?	4.17e-07M*	?	i
Nc1nc(Cn2nnc(-c3ccccc3F)n2)nc(N2CCOCC2)n1	i	i	1.79e-08	i	i	i
CCOC(=O)N1CCc2c(sc3c2C(=O)NC(c2ccc(-c4ccc(Cl)cc4)o2)N3)C1 (stereo unspecified)	i	i	1e-09	i	i	i
CCOc1ccc(C2C=C(c3ccc(C)cc3)Nc3nnnn32)cc1 (stereo unspecified)	i	i	1e-09	i	?	i
OCCN(CCO)c1nc(N2CCCCC2)c2nc(N(CCO)CCO)nc(N3CCCCC3)c2n1	i	i	3.38e-08	i	6.68e-07M*	2.93e-08M*
COc1cc(C(=O)N(CCc2ccccc2)C2CC3CCC(C2)N3C)cc(OC)c1OC (stereo unspecified)	i	i	6.2e-09	?	i	i
COc1cc(/C=C/C(=O)CC(=O)/C=C/c2ccc(O)c(OC)c2)ccc1O	i	i	2.9e-08	i	?	i
COc1ccc2c(C)cc(SCC(=O)N3CCOCC3)nc2c1	i	i	3.66e-08	i	5.88e-08M*	?
O=c1ccn([C@H]2O[C@H](CO)[C@@H](O)[C@@H]2O)c(=O)[nH]1	i	i	1e-09	i	i	i
CN(C)c1ccc(/C=N/n2ncc3ccccc32)cc1	i	i	1e-09	i	i	i
CCn1cc(C(=O)NCc2ccccn2)c(=O)c2cc(S(=O)(=O)N3CCCCC3)ccc21	?	?	3.64e-08	?	1.72e-08M*	i
Cc1noc(C)c1-c1ccc2ncnc(N3CCN(C)CC3)c2c1	i	i	3.45e-08	i	?	i
